Laboratory results taken from paper PMC4336329 (PLoS ONE, 2015).
Hit rate of the full screen: of about 310,000 compounds, about 2,200 (0.71%) showed an effect of 50% or more. Effects have a minus sign here. The entries come from a sample that favours strong results as a whole.

Each compound was assayed against human ether-à-go-go-related gene (hERG) potassium channel (human, UniProt Q12809) (assay: primary screen, population patch clamp on CHO cells stably expressing hERG; higher = less effect of the substance).
human ether-à-go-go-related gene (hERG) potassium channel, sequence (Q12809 whole entry, looked up): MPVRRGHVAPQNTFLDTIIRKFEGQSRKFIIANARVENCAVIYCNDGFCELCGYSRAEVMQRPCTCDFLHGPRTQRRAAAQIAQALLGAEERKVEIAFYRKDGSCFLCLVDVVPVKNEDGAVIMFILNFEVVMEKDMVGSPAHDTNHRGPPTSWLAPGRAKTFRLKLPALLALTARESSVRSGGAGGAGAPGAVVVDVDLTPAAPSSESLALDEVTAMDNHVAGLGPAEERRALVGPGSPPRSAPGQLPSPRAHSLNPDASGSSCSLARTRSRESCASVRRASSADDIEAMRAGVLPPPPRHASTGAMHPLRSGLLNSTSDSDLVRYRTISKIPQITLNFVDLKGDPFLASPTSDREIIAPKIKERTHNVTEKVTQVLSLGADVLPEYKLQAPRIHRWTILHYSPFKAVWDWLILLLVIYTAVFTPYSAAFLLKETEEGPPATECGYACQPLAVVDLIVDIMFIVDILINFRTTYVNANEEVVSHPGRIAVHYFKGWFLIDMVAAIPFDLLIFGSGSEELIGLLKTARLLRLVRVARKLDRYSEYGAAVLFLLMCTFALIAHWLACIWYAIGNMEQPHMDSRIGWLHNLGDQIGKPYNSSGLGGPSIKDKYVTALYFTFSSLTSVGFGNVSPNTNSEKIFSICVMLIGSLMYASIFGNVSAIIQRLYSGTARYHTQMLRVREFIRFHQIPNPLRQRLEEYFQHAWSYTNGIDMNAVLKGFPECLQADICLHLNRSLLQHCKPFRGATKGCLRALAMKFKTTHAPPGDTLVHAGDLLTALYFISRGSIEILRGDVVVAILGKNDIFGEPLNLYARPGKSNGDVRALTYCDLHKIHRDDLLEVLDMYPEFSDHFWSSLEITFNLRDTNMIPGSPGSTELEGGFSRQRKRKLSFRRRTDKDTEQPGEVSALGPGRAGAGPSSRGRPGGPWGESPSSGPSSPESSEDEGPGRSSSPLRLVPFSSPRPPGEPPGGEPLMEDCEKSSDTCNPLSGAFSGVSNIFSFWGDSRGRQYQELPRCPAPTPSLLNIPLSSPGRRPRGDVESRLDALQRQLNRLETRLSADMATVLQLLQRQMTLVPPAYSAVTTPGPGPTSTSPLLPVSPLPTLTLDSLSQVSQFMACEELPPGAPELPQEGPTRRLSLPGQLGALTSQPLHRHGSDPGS
For `CC(C)n1c(O)c(N=Nc2ccc(Cl)nn2)c2ccccc21`, the “hERG current change (%, negative = inhibition) at 1uM” value was 10.7%.
For `COc1ccc(C2C=C(Nc3ccccc3)C(=O)N2c2ccccc2)cc1OC` (stereo not shown), the “hERG current change (%, negative = inhibition) at 1uM” value was 20.1%.
For `CCc1nn(CC(=O)NCCCN(C)C2CCCCC2)c(=O)c2cc3occc3n12`, the “hERG current change (%, negative = inhibition) at 1uM” value was 2.42%.
For `CCOC(=O)c1sc2nc(C)nc(N3CCCCC3C)c2c1C` (stereo not shown), the “hERG current change (%, negative = inhibition) at 1uM” value was -5.1%.
For `CCCNC(=O)CS(=O)(=O)Cc1nc(-c2cccc(OC)c2)oc1C`, the “hERG current change (%, negative = inhibition) at 1uM” value was -284%.
In the case of `Cc1ccc(S(=O)(=O)N2CCC(=O)N(CCOCc3cccc(F)c3)CC2)cc1`, the “hERG current change (%, negative = inhibition) at 1uM” value is reported as 7.15%.
`CC(C)Oc1ccc(S(=O)(=O)N2CCOCC2)cc1NC(=O)C1=COCCO1` was tested, and the “hERG current change (%, negative = inhibition) at 1uM” value was 11%.
With `COc1ccc(/C=C(\NC(=O)c2ccc([N+](=O)[O-])cc2)C(=O)N2CCOCC2)cc1` the “hERG current change (%, negative = inhibition) at 1uM” value was -54.9%.
With `Cc1ccc(NS(=O)(=O)c2ccccc2Cl)c2c1CC(C)(C)O2` the “hERG current change (%, negative = inhibition) at 1uM” value was 6.77%.
`Cc1cc2nnn(-c3nnc(-c4ccccc4)c4ccccc34)c2cc1C` was tested, and the “hERG current change (%, negative = inhibition) at 1uM” value was 5.53%.
In the case of `C=CCc1cc(Cl)ccc1OCCCn1ccnc1.O=C(O)C(=O)O`, the “hERG current change (%, negative = inhibition) at 1uM” value is reported as 7.27%.
In the case of `CCN(CC)S(=O)(=O)c1ccc(C)c(NC(=O)CN2CCN(C)CC2)c1.O=C(O)C(=O)O`, the “hERG current change (%, negative = inhibition) at 1uM” value is reported as 6%.
In the case of `CCN(CC)CCn1c(=N)n(CC(O)c2ccco2)c2ccccc21.Cl` (stereo not shown), the “hERG current change (%, negative = inhibition) at 1uM” value is reported as -54.6%.
For `OCCC1CN(Cc2nc(-c3ccc(F)cc3)cs2)CCN1CCc1ccccc1` (stereo not shown), the “hERG current change (%, negative = inhibition) at 1uM” value was -69.3%.
With `COc1ccc(OCCSc2nc(N)cc(N)n2)cc1` the “hERG current change (%, negative = inhibition) at 1uM” value was -5.65%.
`CCN(CCNC(=O)CCCn1nc(C)n2c(cc3sccc32)c1=O)c1ccccc1` was tested, and the “hERG current change (%, negative = inhibition) at 1uM” value was -1.14%.
`Cl.Nc1c2c(nc3ccccc13)CCCC2` was tested, and the “hERG current change (%, negative = inhibition) at 1uM” value was -12.6%.
With `Cn1c(=O)c(Nc2ccc(Cl)cc2)c2c3c(cccc31)C(=O)c1ccccc1-2` the “hERG current change (%, negative = inhibition) at 1uM” value was 14.9%.
`CCOc1ccccc1NC(=O)C(NCC1(N2CCCCC2)CCCCC1)c1ccccc1.O=C(O)C(=O)O` (stereo not shown) was tested, and the “hERG current change (%, negative = inhibition) at 1uM” value was -57.4%.
In the case of `NC(=O)c1c(NC(=O)Cn2cc([N+](=O)[O-])cn2)sc2c1CCCC2`, the “hERG current change (%, negative = inhibition) at 1uM” value is reported as 2.68%.
With `COc1ccc(N(C(=O)/C=C/c2ccccc2)C2=CC3CCC(C2)N3C)cc1.Cl` (stereo not shown) the “hERG current change (%, negative = inhibition) at 1uM” value was -70.3%.
In the case of `COc1cc(F)cc(-c2ccc3c(c2)c(-c2cccs2)c(-c2cc(OC)cc(OC)c2)n3C)c1`, the “hERG current change (%, negative = inhibition) at 1uM” value is reported as 12.5%.
For `CCCN(C(=O)c1ccc(N(C)S(=O)(=O)c2ccc(C)cc2)cc1)C1CCS(=O)(=O)C1` (stereo not shown), the “hERG current change (%, negative = inhibition) at 1uM” value was 14.8%.
With `Cc1sc(NC(=O)c2ccccc2F)c(CN2CCCCC2)c1C` the “hERG current change (%, negative = inhibition) at 1uM” value was 9.65%.
With `CCCCNC(=O)N1CCN(c2ccccc2OC)CC1` the “hERG current change (%, negative = inhibition) at 1uM” value was 5.81%.
With `CN(CCCNC(=O)c1cccn2c(=O)c3ccccc3nc12)Cc1ccccc1` the “hERG current change (%, negative = inhibition) at 1uM” value was -75.3%.
With `CCN(CC)S(=O)(=O)c1ccc(C)c(NC(=O)CNCc2ccccc2OC)c1.O=C(O)C(=O)O` the “hERG current change (%, negative = inhibition) at 1uM” value was 20.9%.
`COc1ccc(CC2(CO)CCN(Cc3cccn3-c3ccccn3)CC2)cc1` was tested, and the “hERG current change (%, negative = inhibition) at 1uM” value was -84.2%.
With `O=C(O)C(=O)O.O=[N+]([O-])c1ccc(OCCN2CCCCCC2)cc1` the “hERG current change (%, negative = inhibition) at 1uM” value was -74.5%.
With `Cn1c(CCN2CCN(c3ccccn3)CC2)nc2cc(NC(=O)COc3ccc(Cl)cc3)ccc21` the “hERG current change (%, negative = inhibition) at 1uM” value was 0.879%.
With `O=C(CN1C(=O)CSc2ccccc21)N1CCc2ccccc21` the “hERG current change (%, negative = inhibition) at 1uM” value was 9.93%.
With `COc1ccc(NC(=O)CN2CCN(CC(=O)Nc3ccccc3F)CC2)c(OC)c1` the “hERG current change (%, negative = inhibition) at 1uM” value was -19.6%.
In the case of `COc1ccc(NC(=O)NCCCN2CCN(c3ccccc3F)CC2)cc1`, the “hERG current change (%, negative = inhibition) at 1uM” value is reported as -5%.
With `O=C(COC(=O)C1CCCCC1)Nc1ccccc1OC(F)F` the “hERG current change (%, negative = inhibition) at 1uM” value was 12.3%.
With `CCCCCCN1C2=NCCCN2c2ccccc21.Cl` the “hERG current change (%, negative = inhibition) at 1uM” value was -73.7%.
With `CCOc1ccc2nc(N3CCCC(C(=O)NCCCN4CCCCC4)C3)sc2c1` (stereo not shown) the “hERG current change (%, negative = inhibition) at 1uM” value was -11.7%.
`CC(OC(=O)c1cccs1)C(=O)NC1CCCCC1C` (stereo not shown) was tested, and the “hERG current change (%, negative = inhibition) at 1uM” value was -66.1%.
For `c1cncc(-c2nc(-c3ccc4c(c3)OCCO4)cs2)c1`, the “hERG current change (%, negative = inhibition) at 1uM” value was 9.93%.
`COc1ccc(Oc2nc(SC)nc3ccccc23)cc1` was tested, and the “hERG current change (%, negative = inhibition) at 1uM” value was 2.03%.
For `COc1ccc(CN2CCC(Cc3ccccc3)CC2)cc1OC.O=C(O)C(=O)O`, the “hERG current change (%, negative = inhibition) at 1uM” value was -32.9%.
With `Cn1cc([C@@H]2C[C@H]3CN(C4CCCC4)C(=O)[C@]34CCCN24)c(-c2ccccc2)n1` the “hERG current change (%, negative = inhibition) at 1uM” value was -0.828%.
In the case of `O=C(O)C(=O)O.OCCN1CCN(CC(O)COC(c2ccc(F)cc2)c2ccc(F)cc2)CC1` (stereo not shown), the “hERG current change (%, negative = inhibition) at 1uM” value is reported as -20.2%.
With `Cc1[nH]c(-c2ccc(F)cc2)cc1C(=O)N1CCN(c2ccccc2)CC1` the “hERG current change (%, negative = inhibition) at 1uM” value was -29%.
With `CCOC(=O)C(C)Sc1nc2c(c(=O)[nH]c(=O)n2C)n1C/C=C(/C)Cl` (stereo not shown) the “hERG current change (%, negative = inhibition) at 1uM” value was -62.6%.
In the case of `CCOc1ccc(OCCC(=O)Nc2ccc3c(c2)OCO3)cc1`, the “hERG current change (%, negative = inhibition) at 1uM” value is reported as 11.1%.
In the case of `O=C(NCc1ccncc1)c1cc(S(=O)(=O)N2CCOCC2)c(Cl)cc1Cl`, the “hERG current change (%, negative = inhibition) at 1uM” value is reported as 12.6%.
